# Test results as given in PubChem BioAssay AID1159580 (chemical genetic matrix, 2015).
# Values joined by “and” are separate entries in the source; they are usually repeats but may differ in a detail not shown here. Identical values can stand only once. Screen size: about 5,500 compounds; about 2,000 (36%) were called active. Roughly 18% stayed inconclusive and do not appear here. This is one part of the list. Values without a mark were called inactive. No stated cut-off is given here; in the data, active means normalized growth mostly below about 0.91 (no sharp cut-off); inconclusive means no clear call, values can overlap the other calls; inactive means mostly above about 0.92.
# Assay: chemical genetic growth profiling, strain panel (AID 1159580);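 further: tested at 20 µM; growth read once vehicle control cultures reached saturation at 30 °C; 1 = growth at the plate median or of vehicle wells; lower values mean less growth of the strain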
# Details: S. cerevisiae deletion strains, growth OD
# [1] = locus YHR030C, strain SLT2, hits give low values
# [2] = locus YHR079C, strain IRE1, hits give low values
# [3] = locus YJL095W, strain BCK1, hits give low values
# [4] = locus YJR066W, strain TOR1, hits give low values
# [5] = locus YLR113W, strain HOG1, hits give low values
# [6] = locus YNL183C, strain NPR1, hits give low values
# [7] = locus YOR231W, strain MKK1, hits give low values
# [8] = locus YPL256C, strain CLN2, hits give low values
smiles,measurement,setting,value
C=C(C)[C@@H]1CC[C@]2(CO)CC[C@]3(C)[C@H](CCC4[C@@]5(C)CC[C@H](O)C(C)(C)C5CC[C@]43C)C12 (some centres not stated),normalized growth,"locus YAL021C, strain ccr4, hits give low values",1.02
same,normalized growth,"locus YAL026C, strain drs2, hits give low values",1.01
same,normalized growth,"locus YAL030W, strain snc1, hits give low values",1.01
same,normalized growth,"locus YBL061C, strain skt5, hits give low values",1.02
same,normalized growth,"locus YBR009C, strain hhf1, hits give low values",1.01
same,normalized growth,"locus YBR021W, strain FUR4, hits give low values",0.984
same,normalized growth,"locus YBR023C, strain chs3, hits give low values",1.01
same,normalized growth,"locus YBR171W, strain sec66, hits give low values",1.02
same,normalized growth,"locus YBR229C, strain ROT2, hits give low values",0.995
same,normalized growth,"locus YBR231C, strain swc5, hits give low values",1.01
same,normalized growth,"locus YBR279W, strain paf1, hits give low values",1.01
same,normalized growth,"locus YCL011C, strain gbp2, hits give low values",1.01
same,normalized growth,"locus YCL016C, strain dcc1, hits give low values",1.01
same,normalized growth,"locus YCL029C, strain bik1, hits give low values",0.979
same,normalized growth,"locus YCL061C, strain MRC1, hits give low values",1.01
same,normalized growth,"locus YCL069W, strain vba3, hits give low values",1.01
same,normalized growth,"locus YCR088W, strain abp1, hits give low values",1.01
same,normalized growth,"locus YDL005C, strain med2, hits give low values",1
same,normalized growth,"locus YDL035C, strain GPR1, hits give low values",1.02
same,normalized growth,"locus YDL040C, strain nat1, hits give low values",1.01
same,normalized growth,"locus YDL074C, strain BRE1, hits give low values",1.01
same,normalized growth,"locus YDL101C, strain DUN1, hits give low values",0.991
same,normalized growth,"locus YDL185W, strain tfp1, hits give low values",0.977
same,normalized growth,"locus YDL192W, strain arf1, hits give low values",0.997
same,normalized growth,"locus YDR001C, strain nth1, hits give low values",1
same,normalized growth,"locus YDR069C, strain doa4, hits give low values",1
same,normalized growth,"locus YDR101C, strain arx1, hits give low values",0.977
same,normalized growth,"locus YDR137W, strain rgp1, hits give low values",1.01
same,normalized growth,"locus YDR159W, strain sac3, hits give low values",1.01
same,normalized growth,"locus YDR162C, strain NBP2, hits give low values",1.02
same,normalized growth,"locus YDR195W, strain ref2",0.972
same,normalized growth,"locus YDR297W, strain sur2, hits give low values",1.01
same,normalized growth,"locus YDR318W, strain mcm21, hits give low values",1.02
same,normalized growth,"locus YDR334W, strain swr1, hits give low values",0.996
same,normalized growth,"locus YDR335W, strain msn5, hits give low values",1
same,normalized growth,"locus YDR388W, hits give low values",1.01
same,normalized growth,"locus YDR392W, strain spt3, hits give low values",0.925
same,normalized growth,"locus YDR502C, strain sam2, hits give low values",0.997
same,normalized growth,"locus YEL003W, strain gim4, hits give low values",1
same,normalized growth,"locus YEL037C, strain rad23, hits give low values",0.977
same,normalized growth,"locus YEL061C, strain CIN8 (second series), hits give low values",1
same,normalized growth,"locus YEL061C, strain CIN8, hits give low values",1.02
same,normalized growth,"locus YER015W, strain faa2, hits give low values",0.996
same,normalized growth,"locus YER016W, strain bim1, hits give low values",1.01
same,normalized growth,"locus YER110C, hits give low values",0.99
same,normalized growth,"locus YER111C, strain swi4, hits give low values",1.01
same,normalized growth,"locus YER155C, strain BEM2 (second series), hits give low values",0.984
same,normalized growth,"locus YER155C, strain BEM2, hits give low values",0.992
same,normalized growth,"locus YER167W, strain BCK2, hits give low values",1
same,normalized growth,"locus YFR010W, strain ubp6, hits give low values",0.999
same,normalized growth,"locus YGL078C, strain dbp3, hits give low values",0.989
same,normalized growth,"locus YGL086W, strain mad1, hits give low values",0.973
same,normalized growth,"locus YGL167C, strain pmr1, hits give low values",1.01
same,normalized growth,"locus YGL173C, strain kem1, hits give low values",1.01
same,normalized growth,"locus YGL227W, strain vid30, hits give low values",1.02
same,normalized growth,"locus YGL240W, strain doc1, hits give low values",1.01
same,normalized growth,"locus YGL248W, strain PDE1, hits give low values",1
same,normalized growth,"locus YGL253W, strain hxk2, hits give low values",1.04
same,normalized growth,"locus YGR135W, strain pre9, hits give low values",1.01
same,normalized growth,"locus YGR252W, strain gcn5, hits give low values",1.05
same,normalized growth,"locus YHR013C, strain ard1, hits give low values",1.03
same,normalized growth,"locus YHR027C, strain rpn1, hits give low values",1
same,normalized growth,[1],0.995 and 0.997
same,normalized growth,"locus YHR079C, strain IRE1 (second series), hits give low values",0.992
same,normalized growth,[2],0.998
same,normalized growth,"locus YHR094C, strain hxt1, hits give low values",1
same,normalized growth,"locus YHR129C, strain ARP1, hits give low values",0.949
same,normalized growth,"locus YHR142W, strain chs7, hits give low values",1.06
same,normalized growth,"locus YHR200W, strain rpn10, hits give low values",0.998
same,normalized growth,"locus YIL066C, strain RNR3, hits give low values",0.993
same,normalized growth,"locus YIL073C, strain SPO22, hits give low values",1.01
same,normalized growth,"locus YIL125W, strain kgd1, hits give low values",0.986
same,normalized growth,"locus YIR030C, strain dcg1, hits give low values",0.989
same,normalized growth,"locus YJL092W, strain hpr5, hits give low values",1.01
same,normalized growth,"locus YJL095W, strain BCK1 (second series), hits give low values",1.01
same,normalized growth,[3],1.02 and 0.982
same,normalized growth,"locus YJL115W, strain asf1, hits give low values",1.01
same,normalized growth,"locus YJL129C, strain trk1, hits give low values",1.03
same,normalized growth,"locus YJL134W, strain LCB3, hits give low values",0.992
same,normalized growth,"locus YJL154C, strain vps35, hits give low values",0.998
same,normalized growth,"locus YJL164C, strain tpk1, hits give low values",1.01
same,normalized growth,"locus YJL166W, strain qcr8, hits give low values",1.01
same,normalized growth,"locus YJL168C, strain set2, hits give low values",0.994
same,normalized growth,"locus YJL187C, strain SWE1 (second series), hits give low values",0.996
same,normalized growth,"locus YJL187C, strain SWE1, hits give low values",1.01
same,normalized growth,"locus YJR043C, strain POL32, hits give low values",0.996
same,normalized growth,[4],0.932
same,normalized growth,"locus YJR075W, strain HOC1, hits give low values",1.01
same,normalized growth,"locus YKL009W, strain mrt4, hits give low values",0.963
same,normalized growth,"locus YKL068W, hits give low values",1.09 [resistant] (active)
same,normalized growth,"locus YKL160W, strain elf1, hits give low values",1.03
same,normalized growth,"locus YKL190W, strain CNB1, hits give low values",1.03
same,normalized growth,"locus YKR001C, strain vps1, hits give low values",0.976
same,normalized growth,"locus YKR026C, strain gcn3, hits give low values",1.01
same,normalized growth,"locus YKR091W, strain srl3, hits give low values",1
same,normalized growth,"locus YLL001W, strain dnm1, hits give low values",1.03
same,normalized growth,"locus YLL026W, hits give low values",1
same,normalized growth,"locus YLL041C, strain sdh2, hits give low values",1
same,normalized growth,"locus YLR027C, strain aat2, hits give low values",1
same,normalized growth,"locus YLR039C, strain RIC1, hits give low values",1.02
same,normalized growth,"locus YLR058C, strain SHM2, hits give low values",1.01
same,normalized growth,"locus YLR102C, strain apc9, hits give low values",0.991
same,normalized growth,[5],0.999
same,normalized growth,"locus YLR221C, strain rsa3, hits give low values",1.03
same,normalized growth,"locus YLR258W, strain gsy2, hits give low values",0.996
same,normalized growth,"locus YLR262C, strain YPT6 (second series), hits give low values",1
same,normalized growth,"locus YLR262C, strain YPT6, hits give low values",1.08
same,normalized growth,"locus YLR268W, strain sec22, hits give low values",0.964
same,normalized growth,"locus YLR320W, strain mms22, hits give low values",1.04
same,normalized growth,"locus YLR330W, strain CHS5, hits give low values",1
same,normalized growth,"locus YLR342W, strain FKS1 (second series), hits give low values",0.998
same,normalized growth,"locus YLR342W, strain FKS1, hits give low values",0.986
same,normalized growth,"locus YLR357W, strain rsc2, hits give low values",1.01
same,normalized growth,"locus YLR370C, strain arc18, hits give low values",1.02
same,normalized growth,"locus YLR371W, strain rom2, hits give low values",0.985
same,normalized growth,"locus YLR384C, strain iki3, hits give low values",1.01
same,normalized growth,"locus YLR418C, strain cdc73, hits give low values",1.01
same,normalized growth,"locus YML016C, strain PPZ1, hits give low values",0.985
same,normalized growth,"locus YML032C, strain rad52, hits give low values",1.02
same,normalized growth,"locus YML120C, strain ndi1, hits give low values",1
same,normalized growth,"locus YML124C, strain tub3, hits give low values",0.994
same,normalized growth,"locus YMR058W, strain fet3, hits give low values",1.02
same,normalized growth,"locus YMR078C, strain ctf18, hits give low values",0.973
same,normalized growth,"locus YMR125W, strain sto1, hits give low values",1.01
same,normalized growth,"locus YMR129W, hits give low values",1
same,normalized growth,"locus YMR205C, strain PFK2, hits give low values",1.03
same,normalized growth,"locus YMR223W, strain ubp8, hits give low values",1
same,normalized growth,"locus YMR231W, strain pep5, hits give low values",1.01
same,normalized growth,"locus YMR307W, strain GAS1, hits give low values",1.09
same,normalized growth,"locus YNL067W, strain RPL9B, hits give low values",1
same,normalized growth,"locus YNL071W, strain lat1, hits give low values",1.01
same,normalized growth,[6],0.939
same,normalized growth,"locus YNL209W, strain ssb2, hits give low values",1.01
same,normalized growth,"locus YNL233W, strain BNI4, hits give low values",0.999
same,normalized growth,"locus YNL248C, strain rpa49, hits give low values",1
same,normalized growth,"locus YNL250W, strain rad50, hits give low values",0.978
same,normalized growth,"locus YNL271C, strain bni1, hits give low values",0.976
same,normalized growth,"locus YNL298W, strain CLA4, hits give low values",1.01
same,normalized growth,"locus YNL307C, strain MCK1, hits give low values",0.988
same,normalized growth,"locus YNL322C, strain KRE1 (second series), hits give low values",1.01
same,normalized growth,"locus YNR049C, strain mso1, hits give low values",1.01
same,normalized growth,"locus YNR052C, strain pop2, hits give low values",0.998
same,normalized growth,"locus YOL012C, strain htz1",0.862
same,normalized growth,"locus YOL147C, strain pex11, hits give low values",0.992
same,normalized growth,"locus YOR001W, strain rrp6, hits give low values",0.98
same,normalized growth,"locus YOR061W, strain CKA2, hits give low values",0.994
same,normalized growth,"locus YOR069W, strain VPS5, hits give low values",0.99
same,normalized growth,"locus YOR070C, strain gyp1, hits give low values",1.01
same,normalized growth,"locus YOR080W, strain dia2, hits give low values",1.01
same,normalized growth,"locus YOR083W, strain WHI5, hits give low values",1.03
same,normalized growth,"locus YOR106W, strain vam3, hits give low values",1.02
same,normalized growth,"locus YOR136W, strain idh2, hits give low values",0.979
same,normalized growth,"locus YOR144C, strain elg1, hits give low values",0.997
same,normalized growth,"locus YOR184W, strain ser1, hits give low values",0.98
same,normalized growth,[7],0.995
same,normalized growth,"locus YOR265W, strain rbl2, hits give low values",1.02
same,normalized growth,"locus YOR270C, strain vph1, hits give low values",1.04
same,normalized growth,"locus YOR290C, strain snf2, hits give low values",1
same,normalized growth,"locus YOR316C, strain cot1, hits give low values",0.999
same,normalized growth,"locus YPL051W, strain arl3, hits give low values",1.02
same,normalized growth,"locus YPL078C, strain atp4, hits give low values",1.01
same,normalized growth,"locus YPL106C, strain sse1, hits give low values",1
same,normalized growth,"locus YPL240C, strain hsp82, hits give low values",1
same,normalized growth,[8],0.972
same,normalized growth,"locus YPR119W, strain clb2, hits give low values",0.993
same,normalized growth,"locus YPR141C, strain kar3, hits give low values",0.984
same,normalized growth,"locus YPR163C, strain tif3, hits give low values",1
same,normalized growth,"locus YPR167C, strain met16, hits give low values",1.01
same,normalized growth,"strain wtn01, hits give low values",0.946
C=C(C)[C@@H]1CC[C@]2(C)CC[C@]3(C)[C@@H](CCC4[C@@]5(C)CC[C@H](O)C(C)(C)C5CC[C@]43C)C12 (some centres not stated),normalized growth,[1],1
same,normalized growth,[2],0.978
same,normalized growth,[3],0.993
same,normalized growth,[4],0.944
same,normalized growth,[5],0.992
same,normalized growth,[6],0.923
same,normalized growth,[7],0.99
same,normalized growth,[8],0.994
